Experimental data taken from ChEMBL document CHEMBL2218924, “A broad activity screen in support of a chemogenomic map for kinase signalling research and drug discovery” (Biochem J, 2013).

What was measured:
[1] = target: Tyrosine-protein kinase SYK (Homo sapiens) (UniProt P43405); conditions: at 10 µM
[2] = target: T1, Mitogen-activated protein kinase kinase kinase 7 (Homo sapiens) (UniProt O43318); conditions: at 1 µM
T1 sequence (whole entry): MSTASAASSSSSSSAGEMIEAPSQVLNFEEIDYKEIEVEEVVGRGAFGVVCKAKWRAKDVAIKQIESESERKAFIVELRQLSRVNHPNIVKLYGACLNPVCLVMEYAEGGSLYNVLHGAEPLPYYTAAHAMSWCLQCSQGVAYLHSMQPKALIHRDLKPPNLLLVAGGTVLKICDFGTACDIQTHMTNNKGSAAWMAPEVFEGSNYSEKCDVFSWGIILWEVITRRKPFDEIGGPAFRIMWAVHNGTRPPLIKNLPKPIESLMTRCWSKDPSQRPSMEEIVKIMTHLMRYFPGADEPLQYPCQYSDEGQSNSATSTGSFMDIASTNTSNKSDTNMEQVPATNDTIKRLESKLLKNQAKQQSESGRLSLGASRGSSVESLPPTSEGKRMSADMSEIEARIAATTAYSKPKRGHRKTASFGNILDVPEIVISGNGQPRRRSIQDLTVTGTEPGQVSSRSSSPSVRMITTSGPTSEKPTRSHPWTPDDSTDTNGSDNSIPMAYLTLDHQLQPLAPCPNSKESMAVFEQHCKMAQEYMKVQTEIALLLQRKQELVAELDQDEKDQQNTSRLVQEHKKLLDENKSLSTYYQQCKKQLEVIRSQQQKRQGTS

[3] = target: T1, Mitogen-activated protein kinase kinase kinase 7 (Homo sapiens); conditions: at 10 µM
[4] = target: T2, Serine/threonine-protein kinase TAO1 (Homo sapiens) (UniProt Q7L7X3); conditions: at 1 µM
T2 sequence (whole entry): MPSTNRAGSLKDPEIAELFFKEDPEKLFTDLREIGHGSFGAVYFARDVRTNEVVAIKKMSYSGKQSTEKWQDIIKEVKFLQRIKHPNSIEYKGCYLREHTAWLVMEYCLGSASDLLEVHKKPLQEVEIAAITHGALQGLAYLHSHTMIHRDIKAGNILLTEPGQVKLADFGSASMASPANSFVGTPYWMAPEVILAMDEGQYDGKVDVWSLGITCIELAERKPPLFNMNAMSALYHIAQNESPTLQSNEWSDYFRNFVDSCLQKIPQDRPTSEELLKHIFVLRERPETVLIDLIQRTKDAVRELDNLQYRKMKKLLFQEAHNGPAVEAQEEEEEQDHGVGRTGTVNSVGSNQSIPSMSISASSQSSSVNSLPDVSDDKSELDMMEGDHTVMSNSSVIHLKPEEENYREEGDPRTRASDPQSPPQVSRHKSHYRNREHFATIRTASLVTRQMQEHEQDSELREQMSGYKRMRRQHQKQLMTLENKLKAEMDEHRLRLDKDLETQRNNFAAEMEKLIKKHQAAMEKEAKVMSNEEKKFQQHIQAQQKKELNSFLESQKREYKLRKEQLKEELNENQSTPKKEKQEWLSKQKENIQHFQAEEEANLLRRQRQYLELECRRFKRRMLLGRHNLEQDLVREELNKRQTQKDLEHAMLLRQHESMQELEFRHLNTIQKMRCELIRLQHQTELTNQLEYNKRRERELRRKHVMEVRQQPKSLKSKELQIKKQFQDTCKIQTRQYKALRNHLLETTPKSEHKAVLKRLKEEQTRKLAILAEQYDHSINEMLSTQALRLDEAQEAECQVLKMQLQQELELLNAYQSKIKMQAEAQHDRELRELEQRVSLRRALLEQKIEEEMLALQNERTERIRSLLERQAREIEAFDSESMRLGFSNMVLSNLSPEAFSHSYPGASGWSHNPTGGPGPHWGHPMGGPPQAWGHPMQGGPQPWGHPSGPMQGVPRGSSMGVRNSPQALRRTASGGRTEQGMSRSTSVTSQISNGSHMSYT

[5] = target: T2, Serine/threonine-protein kinase TAO1 (Homo sapiens); conditions: at 10 µM
[6] = target: T3, Serine/threonine-protein kinase TAO2 (Homo sapiens) (UniProt Q9UL54); conditions: at 1 µM
T3 sequence (whole entry): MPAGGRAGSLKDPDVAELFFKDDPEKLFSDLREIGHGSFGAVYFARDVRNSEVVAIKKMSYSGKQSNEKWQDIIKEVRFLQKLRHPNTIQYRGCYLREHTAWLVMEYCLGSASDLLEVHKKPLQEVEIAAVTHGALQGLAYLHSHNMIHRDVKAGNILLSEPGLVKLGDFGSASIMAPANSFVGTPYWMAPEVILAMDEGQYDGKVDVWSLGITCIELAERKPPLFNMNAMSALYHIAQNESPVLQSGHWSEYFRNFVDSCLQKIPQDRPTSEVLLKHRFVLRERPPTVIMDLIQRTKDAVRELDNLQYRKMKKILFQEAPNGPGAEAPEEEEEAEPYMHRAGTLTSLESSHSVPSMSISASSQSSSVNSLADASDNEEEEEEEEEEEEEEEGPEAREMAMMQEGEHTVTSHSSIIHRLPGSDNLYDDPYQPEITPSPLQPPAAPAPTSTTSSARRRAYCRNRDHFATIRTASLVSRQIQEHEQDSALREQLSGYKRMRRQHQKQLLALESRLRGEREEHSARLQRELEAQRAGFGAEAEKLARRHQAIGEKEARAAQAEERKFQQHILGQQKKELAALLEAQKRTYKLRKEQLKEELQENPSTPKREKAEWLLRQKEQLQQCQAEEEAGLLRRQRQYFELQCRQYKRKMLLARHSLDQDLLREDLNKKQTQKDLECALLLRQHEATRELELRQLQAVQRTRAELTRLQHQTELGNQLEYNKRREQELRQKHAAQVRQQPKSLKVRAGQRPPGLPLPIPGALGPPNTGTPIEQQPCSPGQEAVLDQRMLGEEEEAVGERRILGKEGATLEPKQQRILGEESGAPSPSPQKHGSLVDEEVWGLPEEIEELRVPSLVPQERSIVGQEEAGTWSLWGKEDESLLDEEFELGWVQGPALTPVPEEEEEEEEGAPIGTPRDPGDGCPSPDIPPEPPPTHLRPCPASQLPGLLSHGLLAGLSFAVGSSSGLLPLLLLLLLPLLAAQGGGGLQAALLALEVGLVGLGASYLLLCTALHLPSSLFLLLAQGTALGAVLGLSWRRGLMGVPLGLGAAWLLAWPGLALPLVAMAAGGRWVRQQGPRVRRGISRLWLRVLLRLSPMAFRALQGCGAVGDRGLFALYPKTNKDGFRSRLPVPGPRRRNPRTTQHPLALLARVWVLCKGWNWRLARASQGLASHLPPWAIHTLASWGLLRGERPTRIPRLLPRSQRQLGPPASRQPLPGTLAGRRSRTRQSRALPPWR

[7] = target: T3, Serine/threonine-protein kinase TAO2 (Homo sapiens); conditions: at 10 µM
[8] = target: T4, Serine/threonine-protein kinase TAO3 (Homo sapiens) (UniProt Q9H2K8); conditions: at 1 µM
T4 sequence (whole entry): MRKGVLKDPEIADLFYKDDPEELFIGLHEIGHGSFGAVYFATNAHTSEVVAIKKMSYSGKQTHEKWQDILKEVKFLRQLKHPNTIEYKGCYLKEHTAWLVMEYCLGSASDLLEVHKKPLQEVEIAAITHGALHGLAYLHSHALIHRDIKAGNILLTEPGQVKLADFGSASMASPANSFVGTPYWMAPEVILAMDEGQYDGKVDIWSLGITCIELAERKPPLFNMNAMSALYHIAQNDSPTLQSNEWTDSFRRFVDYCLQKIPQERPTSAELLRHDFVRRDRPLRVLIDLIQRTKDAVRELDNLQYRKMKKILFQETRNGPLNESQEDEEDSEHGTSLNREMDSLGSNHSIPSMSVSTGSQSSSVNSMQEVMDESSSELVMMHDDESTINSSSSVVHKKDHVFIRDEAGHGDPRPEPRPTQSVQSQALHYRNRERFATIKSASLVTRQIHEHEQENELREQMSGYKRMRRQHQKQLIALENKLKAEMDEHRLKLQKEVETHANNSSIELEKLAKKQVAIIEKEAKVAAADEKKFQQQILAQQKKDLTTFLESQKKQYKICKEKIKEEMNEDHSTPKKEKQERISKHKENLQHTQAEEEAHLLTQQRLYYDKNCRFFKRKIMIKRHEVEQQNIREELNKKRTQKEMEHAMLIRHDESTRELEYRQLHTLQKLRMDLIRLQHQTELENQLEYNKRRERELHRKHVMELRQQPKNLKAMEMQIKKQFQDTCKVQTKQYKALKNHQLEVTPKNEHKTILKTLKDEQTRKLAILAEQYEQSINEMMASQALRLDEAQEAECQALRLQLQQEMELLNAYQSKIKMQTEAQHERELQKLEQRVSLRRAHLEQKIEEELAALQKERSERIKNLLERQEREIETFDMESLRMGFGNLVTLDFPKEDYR

[9] = target: T4, Serine/threonine-protein kinase TAO3 (Homo sapiens); conditions: at 10 µM

SMILES: Nc1nc(Nc2ccc(S(N)(=O)=O)cc2)nn1C(=S)Nc1c(F)cccc1F
- residual activity [1]: 3%
- residual activity [2]: 9%
- residual activity [3]: 2%
- residual activity [4]: 0%
- residual activity [5]: 1%
- residual activity [6]: 2%
- residual activity [7]: 3%
- residual activity [8]: 0%
- residual activity [9]: 2%
